# Bioassay records deposited in PubChem BioAssay by National Center for Advancing Translational Sciences (NCATS).
# The list is not random: actives were taken first. Their share in the collection is about 19%.
# IL1B secr inh – inhibitors of inflammasome signaling (IL-1 beta secretion) | THP-1 LPS/ATP IL-1B secretion, AlphaLISA, 16 h; hits give low values | activity change, % at 57.5 µM | actives 4.7% (n = 360,000); in the data active = activity change below about -50%; inconclusive = mostly about -30% to -49%; note: % is set by controls: 0 for no effect and ±100 for the full control effect
#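 THP-1 cells pretreated 1 hr with compounds (up to 57.5 uM final), then stimulated with LPS (250 ng/mL final) plus ATP (1.25 mM final); secreted IL-1B measured by AlphaLISA after 16 hr, decreased signal indicating inhibition.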
# DT40 TDP1 CPT – DT40-hTDP1 cell growth loss with CPT; actives 12% (n = 420,000); Potency, µM (titrated, usually from 46.2 µM), for inactives: top-dose activity change, negative = growth inhibition, usual class: inhibitors; chicken DT40 Tdp1-/-;hTDP1 cells + 20 nM CPT, ATP luminescence, 48 h; AID 686979; note: potency is the fitted concentration of half-maximal effect; % is set by controls: 0 for no effect and ±100 for the full control effect; nearly all actives have a fitted effect of over 55% in size
#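 Chicken DT40 Tdp1-/- cells stably complemented with human TDP1 were seeded at 400 cells/well in medium containing 20 nM camptothecin, exposed to pin-transferred compounds, and grown at 37 °C for at least 48 hr. Viability was read as ATP luminescence.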
# TDP1 inh – TDP1 (human) enzyme inhibition. Q9NUW8. recombinant TDP1, AlphaScreen DNA substrate cleavage. Potency, µM (highest dose often 130 µM), without a hit: top-dose activity change, negative = inhibition, usual class: inhibitors. actives 0.28% (n = 350,000); note: potency is the fitted concentration of half-maximal effect; % is set by controls: 0 for no effect and ±100 for the full control effect; nearly all actives have a fitted effect of over 40% in size
# Target sequence (Q9NUW8 whole entry, looked up): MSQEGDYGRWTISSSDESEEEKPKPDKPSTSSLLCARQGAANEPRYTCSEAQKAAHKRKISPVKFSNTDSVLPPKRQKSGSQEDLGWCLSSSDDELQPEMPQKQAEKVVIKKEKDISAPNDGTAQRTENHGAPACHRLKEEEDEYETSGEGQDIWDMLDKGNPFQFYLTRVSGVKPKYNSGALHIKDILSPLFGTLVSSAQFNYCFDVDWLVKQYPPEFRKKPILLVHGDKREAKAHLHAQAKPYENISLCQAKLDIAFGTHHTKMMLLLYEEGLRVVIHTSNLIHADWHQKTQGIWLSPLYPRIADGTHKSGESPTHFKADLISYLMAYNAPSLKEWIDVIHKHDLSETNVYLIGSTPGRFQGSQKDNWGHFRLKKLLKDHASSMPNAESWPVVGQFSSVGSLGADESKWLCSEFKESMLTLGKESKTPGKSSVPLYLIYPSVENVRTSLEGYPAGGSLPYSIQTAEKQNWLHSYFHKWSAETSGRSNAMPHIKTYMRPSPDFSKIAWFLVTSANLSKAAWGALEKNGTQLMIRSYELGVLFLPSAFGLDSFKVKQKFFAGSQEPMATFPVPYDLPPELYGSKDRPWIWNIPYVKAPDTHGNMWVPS
#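 E. coli-derived human Tdp1, 1 nM final. Cpd preinc 15 min RT; substrate 15 nM final, 5 min RT; AS bead mix 10 ug/ml final, 10 min RT. Signal loss = tyrosine-FITC cleavage. No-enzyme wells = max signal.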
# HepG2 tox – counter-screen for TGF-b inhibitors: cytotoxicity in HepG2 cells; HepG2 CAGA-GFP viability, ATP luminescence, 18 h; Potency, µM (titrated, usually from 46.1 µM), inactives show top-dose activity change, negative = cytotoxicity, actives largely listed as cytotoxic; actives 0.76% (n = 410,000); AID 588856; note: potency is the fitted concentration of half-maximal effect
#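 CellTiter-Glo luminescence gave cytotoxicity after 18 hours at 37 degrees C. The cells were HepG2 CAGA-GFP in 1% FBS DMEM, stimulated with 500 pg/mL TGF-beta after compound addition. %Activity was normalised to no-cell wells (complete cell-killing) and DMSO (no toxicity), and curves were fitted and classified.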
# TGFb SMAD3 inh – TGF-b pathway inhibition; HepG2 CAGA-GFP TGF-b/SMAD3 reporter, GFP fluorescence, 18 h; TGF-beta stimulated, 500 pg/mL final; Potency, µM (doses to about 46.1 µM), inactives show at the top dose activity, negative = inhibition, actives largely listed as inhibitors; actives 1.2% (n = 410,000); AID 588855; note: potency is the fitted concentration of half-maximal effect; % is set by controls: 0 for no effect and ±100 for the full control effect; nearly all actives have a fitted effect of over 65% in size
#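 GFP signal (ex488/em500-530) from TGF-beta-stimulated HEPG2 CAGA-GFP cells, 500 pg/mL final, 18 h at 37 degrees C in DMEM plus 1% FBS, normalized to unstimulated and DMSO-stimulated controls.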
# TDP1 cell noCPT – qHTS for Inhibitors of human tyrosyl-DNA phosphodiesterase 1 (TDP1): qHTS in cells in absence of CPT; actives 15% (n = 420,000); Potency, µM (doses to about 46.2 µM), for inactives: top-dose activity change, negative = growth inhibition, hits mostly inhibitors; DT40 Tdp1-/- hTDP1 cells, no CPT, ATP luminescence, 48 h; note: potency is the fitted concentration of half-maximal effect; % is set by controls: 0 for no effect and ±100 for the full control effect; nearly all actives have a fitted effect of over 55% in size
#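 Chicken DT40 Tdp1-/- cells stably complemented with human TDP1 were seeded at 400 cells/well with DMSO in place of 20 nM camptothecin. After compound pinning, cells grew at least 48 hr at 37 °C; viability read by CellTiter-Glo luminescence.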
# The depositor's hits bear a star; ? = inconclusive; / = not tested or not shown; [ ] = remark or other dose. Unless noted, calls come from the whole dose curve; as a rule, active = well fitted curve in the direction sought with a large enough effect; inconclusive = small, poorly fitted or top-dose-only effect, or another doubt; inactive = no such curve, though single readings can be large; an effect the other way counts as inactive or inconclusive.
SMILES,IL1B secr inh,DT40 TDP1 CPT,TDP1 inh,HepG2 tox,TGFb SMAD3 inh,TDP1 cell noCPT
O=C(NC(c1ccc(-c2ccccc2)cc1)c1cnccn1)C1CCN(CCCOc2ccccc2)CC1 (stereo not given),-21,23µM*,/,-97%,?,13µM*
CC(C)Oc1ccc(CNC(=O)c2cccc(NC(=O)N3CCSc4ncccc43)c2)cc1,/,?,6%,-4%,0%,21µM*
COc1ccccc1C(=O)N/C(=C/c1ccc(Br)cc1)C(=O)N1CCCC1,-14,26µM*,4%,-40%,?,21µM*
CCCCCCCc1cc2c(cn1)=C(OC)C(C)(OC(C)=O)C(=O)C=2Cl (stereo not given),/,/,6%,/,/,/
CCC(C)NC(=O)c1c2c(nc3ccccc13)C(=O)N(C1CCCCC1)C2 (stereo not given),/,-13%,1%,3%,27%,-24%
COC(=O)c1c(NC(=O)Nc2ccc(Cl)cc2)sc(C)c1C,28,?,6%,-33%,-5%,?
O=C(/C=C/c1ccccc1)Nc1ncn[nH]1,-108*,7.3µM*,2%,-31%,10µM*,10µM*
COCOCCn1cc(CN2CCS(=O)(=O)N(Cc3ccc(-c4ccc(F)cc4)cc3)C(C(C)C)C2=O)nn1 (stereo not given),?,?,/,-28%,?,18µM*
CC1(Cc2ccc(Cl)c(Cl)c2)C(=O)Nc2c(Cl)ccc(Cl)c21 (stereo not given),27,?,/,-100%,?,?
CCOC(=O)N1CCC(NC(=O)C2CCN(Cc3nc(-c4ccc(CC)cc4)oc3C)CC2)CC1,-28,?,/,-10%,-16%,?
O=C(Nc1ccc2c(c1)C(=O)OC2)c1ccc(F)cc1F,-9,-1%,6%,9%,5%,-7%
COc1ccc(N2CCN(C(=O)c3ccc4c(c3)N(Cc3ccc(F)cc3)C(=O)c3ccccc3S4=O)CC2)cc1 (stereo not given),/,?,8%,-26%,?,?
CCNc1nc(CN2CCCCC2)nc2scc(-c3ccccc3)c12,-91*,12µM*,0%,-35%,?,16µM*
CCOC(=O)N1CCC(NC(=O)C2CCCN(Cc3nc(-c4ccc(CC)cc4)oc3C)C2)CC1 (stereo not given),-9,2.9µM*,2%,-27%,?,1.5µM*
N#Cc1cc2c(=O)n3ccccc3nc2n(-c2nnc(SCc3ccc(F)cc3)s2)c1=O,/,-18%,-5%,-2%,1%,-23%
COCOCCn1cc(CN2CCS(=O)(=O)N(Cc3ccc(-c4ccc(OC)cc4)cc3)C(C)C2=O)nn1 (stereo not given),-3,21µM*,/,-43%,-18%,12µM*
CCC(=O)N1CCN(c2ccc(Cl)cc2NC(=O)c2ccc3c(c2)OCCO3)CC1,-12,16µM*,1%,1%,-12%,?
Cc1sc2ccccc2[n+]1CCCCI,/,?,/,-12%,2%,20µM*
CCOC(=O)C1(CCc2ccccc2)CCN(Cc2ccn[nH]2)CC1,-17,?,3%,-17%,2%,?
COc1ccc2[nH]cc(CCNC(=O)C3CCCCC3)c2c1,-13,-3%,/,-52%,1%,?
O=C(O)CSCC(=O)Nc1cc(C(F)(F)F)ccc1Cl,-6,-13%,0%,-6%,-18%,-3%
CCOc1cc(C(=O)Nc2ccc(-c3cn4cccnc4n3)cc2)cc(OCC)c1OCC,/,12µM*,9%,-65%,?,9.2µM*
CC(C)CCC(CCN1CCCC1)c1ccc2c(c1)OCO2 (stereo not given),-70*,?,-6%,-161%,?,?
Cc1cccc(NC(=O)CN2C(=O)CCS(=O)(=O)c3ccccc32)c1C,0,-9%,2%,-2%,11%,25%
Cc1ccc(Cl)cc1Nc1nc(-c2sc(NC(=O)c3ccco3)nc2C)cs1,-19,?,5%,-30%,3%,?
SMILES,IL1B secr inh,DT40 TDP1 CPT,TDP1 inh,HepG2 tox,TGFb SMAD3 inh,TDP1 cell noCPT
Cc1oc(-c2ccccc2Cl)nc1CS(=O)CC(=O)NC1CC1 (stereo not given),-1,0%,2%,-1%,-2%,-19%
CC(=O)NCCC(=O)Nc1cc(S(=O)(=O)N2CCCCC2)ccc1N1CCCCC1,-2,?,2%,-12%,2%,23µM*
CCCCn1c(=O)c2oc3ccccc3c2n(CC(=O)Nc2cc(C)ccc2C)c1=O,/,12µM*,3%,5%,-10%,12µM*
CCOc1cccc2sc(N(CCN(C)C)C(=O)/C=C/c3cccs3)nc12,-103*,7.3µM*,8%,-68%,?,23µM*
Cc1ccc(CNC(=O)CSc2nc3c(sc4ccccc43)c(=O)n2CCCOC(C)C)cc1,/,-8%,0%,14%,13%,?
COC(=O)C1=C(C)NC(=O)NC1c1cn(-c2ccccc2)nc1-c1cccs1 (stereo not given),-8,?,1%,-30%,3%,-14%
CCOC(=O)c1c(C)[nH]c(C)c1C(=O)CSc1nc2ccccc2c(=O)n1-c1ccc(CC)cc1,0,12µM*,8%,-3%,?,6.5µM*
O=C(CCS(=O)(=O)c1ccc(Cl)cc1)Nc1nc(-c2ccncc2)cs1,?,16µM*,3%,-28%,-27%,13µM*
Cc1cc(C)cc(-n2ccn(CC(=O)Nc3ccccc3C(F)(F)F)c(=O)c2=O)c1,/,3%,-4%,-11%,-20%,3%
